# Laboratory results: PubChem BioAssay
# The source made the active and inactive calls.
# What was measured:
# [1] = system: Plasmodium falciparum Sir2 (PF13_0152, Sir2A); assay: Plasmodium falciparum Sir2A binding compounds – biochemical, small-molecule microarray, 635 nm fluorescence, primary screen (AID 1098); settings: fluorescence 635 nm, higher = more signal;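 note: score merges spot fluorescence intensity with its signal-to-noise ratio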
# [2] = probe aDKK1 binding to arrayed compounds – biochemical, biotinylated probe, 635/667 nm fluorescence, primary screen (AID 1099); settings: small-molecule microarray, higher = more signal;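 note: score merges 667nm spot fluorescence with signal to noise across triplicate slides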
# [3] = probe aCHRDL2 binding to arrayed compounds – biochemical, biotinylated probe, 635/667 nm fluorescence, primary screen (AID 1100); settings: small-molecule microarray, higher = more signal
# [4] = change in splice reporter luminescence, either direction, cell-based, HEK293, spliceosome inhibition project, primary screen (AID 1101); settings: HEK293 splicing luciferase reporter, 24 h, higher = more signal, called active from +8 up or from −8 down;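 note: HEK293 cells carrying a splicing-competent luciferase reporter gene; test concentration not given here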
# [5] = biological target: Fibroblast growth factor 10 (Homo sapiens) (UniProt O15520); assay: compounds binding fibroblast growth factor 10 – biochemical, small-molecule microarray, 635 nm fluorescence, primary screen (AID 1102); settings: FGF10 binding, fluorescence 635 nm, higher = more signal
# Fibroblast growth factor 10 (Homo sapiens), sequence (O15520 whole entry, looked up): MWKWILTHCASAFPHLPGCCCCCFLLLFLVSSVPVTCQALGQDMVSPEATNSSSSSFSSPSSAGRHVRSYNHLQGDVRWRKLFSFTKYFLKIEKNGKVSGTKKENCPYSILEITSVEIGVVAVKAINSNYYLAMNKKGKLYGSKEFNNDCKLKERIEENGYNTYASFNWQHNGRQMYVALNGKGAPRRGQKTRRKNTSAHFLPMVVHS
# [6] = system: glycogen synthase kinase-3 (GSK3A per assay name; protocol says GSK3B); assay: compounds binding glycogen synthase kinase-3 – biochemical, small-molecule microarray, 635 nm fluorescence, GSK3A, primary screen (AID 1103); settings: fluorescence 635 nm, higher = more signal; note: the record names both GSK3A and GSK3B
# [7] = biological target: Epidermal growth factor receptor (Homo sapiens) (UniProt P00533); assay: compounds binding epidermal growth factor receptor – biochemical, small-molecule microarray, 635 nm fluorescence, primary screen (AID 1104); settings: EGFR binding, higher = more signal;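 note: score merges 667 nm emission intensity with spot signal to noise over triplicate slides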
# Epidermal growth factor receptor (Homo sapiens), sequence (P00533 whole entry, looked up): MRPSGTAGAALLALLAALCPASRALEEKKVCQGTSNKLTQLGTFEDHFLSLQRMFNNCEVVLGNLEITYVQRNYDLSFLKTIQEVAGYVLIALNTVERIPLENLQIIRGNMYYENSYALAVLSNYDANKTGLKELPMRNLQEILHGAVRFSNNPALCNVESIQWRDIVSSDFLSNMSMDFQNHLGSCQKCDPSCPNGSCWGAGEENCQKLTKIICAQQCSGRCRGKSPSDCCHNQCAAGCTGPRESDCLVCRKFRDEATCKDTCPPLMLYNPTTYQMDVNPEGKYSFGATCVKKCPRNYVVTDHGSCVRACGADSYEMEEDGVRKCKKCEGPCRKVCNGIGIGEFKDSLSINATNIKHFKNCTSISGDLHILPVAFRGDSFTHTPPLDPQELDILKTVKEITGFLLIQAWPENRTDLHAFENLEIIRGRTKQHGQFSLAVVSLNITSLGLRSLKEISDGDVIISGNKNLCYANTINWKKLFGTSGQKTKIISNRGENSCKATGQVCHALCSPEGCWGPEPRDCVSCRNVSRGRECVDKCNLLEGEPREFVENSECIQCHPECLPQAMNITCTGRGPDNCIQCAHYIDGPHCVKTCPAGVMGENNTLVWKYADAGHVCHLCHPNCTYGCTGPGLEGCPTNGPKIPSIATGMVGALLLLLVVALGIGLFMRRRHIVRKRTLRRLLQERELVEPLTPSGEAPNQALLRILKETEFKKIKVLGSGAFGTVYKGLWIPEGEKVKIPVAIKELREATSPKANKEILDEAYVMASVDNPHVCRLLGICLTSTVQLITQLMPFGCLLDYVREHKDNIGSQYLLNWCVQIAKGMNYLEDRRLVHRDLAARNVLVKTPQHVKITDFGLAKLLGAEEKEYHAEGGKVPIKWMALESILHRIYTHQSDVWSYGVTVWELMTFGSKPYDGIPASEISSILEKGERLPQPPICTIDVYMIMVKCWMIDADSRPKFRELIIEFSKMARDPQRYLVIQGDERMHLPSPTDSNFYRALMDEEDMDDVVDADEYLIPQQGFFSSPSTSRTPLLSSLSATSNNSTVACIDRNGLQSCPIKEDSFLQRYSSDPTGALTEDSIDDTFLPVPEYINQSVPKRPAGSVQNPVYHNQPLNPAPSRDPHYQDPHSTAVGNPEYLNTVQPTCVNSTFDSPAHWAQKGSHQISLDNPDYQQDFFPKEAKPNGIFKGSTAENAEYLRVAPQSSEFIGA
# [8] = biological target: Follistatin-related protein 3 (Homo sapiens) (UniProt O95633); assay: compounds binding follistatin-related protein 3 – biochemical, small-molecule microarray, 635 nm fluorescence, primary screen (AID 1105); settings: FSTL3 binding, higher = more signal;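 note: score merges emission near 667 nm and signal to noise per printed spot across three slides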
# Follistatin-related protein 3 (Homo sapiens), sequence (O95633 whole entry, looked up): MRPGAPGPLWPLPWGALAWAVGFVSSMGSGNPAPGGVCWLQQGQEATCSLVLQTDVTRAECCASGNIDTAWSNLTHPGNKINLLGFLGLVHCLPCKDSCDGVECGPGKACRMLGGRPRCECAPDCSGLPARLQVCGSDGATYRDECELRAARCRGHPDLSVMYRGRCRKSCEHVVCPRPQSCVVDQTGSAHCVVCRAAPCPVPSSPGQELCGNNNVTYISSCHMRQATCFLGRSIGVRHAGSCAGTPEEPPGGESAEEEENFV
# [9] = biological target: Dickkopf-related protein 1 (Homo sapiens) (UniProt O94907); assay: small molecules binding DKK1 protein – biochemical, small-molecule microarray, 635 nm fluorescence scan, primary screen (AID 1106); settings: higher = more signal;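 note: score merges emission near 667 nm with signal to noise over three replicate slides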
# Dickkopf-related protein 1 (Homo sapiens), sequence (O94907 whole entry, looked up): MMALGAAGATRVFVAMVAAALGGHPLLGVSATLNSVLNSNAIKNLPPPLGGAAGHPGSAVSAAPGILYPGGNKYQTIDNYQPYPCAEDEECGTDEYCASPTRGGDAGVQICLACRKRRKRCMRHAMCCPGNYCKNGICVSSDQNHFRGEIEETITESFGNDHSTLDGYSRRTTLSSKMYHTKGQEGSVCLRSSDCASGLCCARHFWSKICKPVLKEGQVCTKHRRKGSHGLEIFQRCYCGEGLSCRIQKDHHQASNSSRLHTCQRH
# [10] = system: Inhibin beta A chain (activin A); assay: small molecules binding activin A – biochemical, small-molecule microarray, 635 nm fluorescence scan, primary screen (AID 1107); settings: INHBA, higher = more signal;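 note: mouse activin A protein probed at 4.33 µg/mL on printed slides; score merges bound-protein fluorescence near 667 nm with spot signal-to-noise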
# [11] = system: Human papillomavirus type 1a protein E7 (residues 44-93); assay: small molecules binding HPV E7 44-93 – biochemical, small-molecule microarray, residues 44-93, 635 nm fluorescence, primary screen (AID 1108); settings: fluorescence 635 nm, higher = more signal;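 note: E7 fragment applied at 1 µg/mL in TBST for 1 h at 4 C; score combines spot fluorescence with its signal to noise ratio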
# [12] = hepatitis C replication reporter changes, two-sided – Huh7 cells, luciferase reporter, HCV replication inhibitor project, primary screen (AID 1109); settings: Huh7 HCV replicon luciferase reporter, 48 h; higher = more signal;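 note: huh7 hepatoma cells harbouring a luciferase neomycin HCV replicon reporter; luciferase luminescence as measure of HCV replicon replication; test concentration not given here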
# [13] = biological target: Left-right determination factor 2 (Homo sapiens) (UniProt O00292); assay: small molecules binding LEFTY2 protein – biochemical, small-molecule microarray, 635 nm fluorescence scan, primary screen (AID 1110); settings: higher = more signal
# Left-right determination factor 2 (Homo sapiens), sequence (O00292 whole entry, looked up): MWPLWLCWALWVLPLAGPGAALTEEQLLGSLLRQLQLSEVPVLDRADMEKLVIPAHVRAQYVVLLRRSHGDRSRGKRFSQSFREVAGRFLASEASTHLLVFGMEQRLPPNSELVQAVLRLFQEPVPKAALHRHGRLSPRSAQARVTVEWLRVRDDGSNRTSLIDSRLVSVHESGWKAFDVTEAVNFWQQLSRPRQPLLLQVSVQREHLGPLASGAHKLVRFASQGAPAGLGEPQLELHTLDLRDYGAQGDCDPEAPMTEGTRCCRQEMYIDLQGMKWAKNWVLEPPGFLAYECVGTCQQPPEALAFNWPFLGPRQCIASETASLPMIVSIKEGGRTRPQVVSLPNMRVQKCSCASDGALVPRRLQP
# [14] = biological target: Calmodulin-1 (Homo sapiens) (UniProt P0DP23); assay: small molecules binding calmodulin-1 with EGTA – biochemical, small-molecule microarray, Cy5-labelled CALM1, profiling panel (AID 1111); settings: Cy5-CALM1 binding fluorescence, higher = more signal;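 note: labelled calmodulin applied in Tris saline Tween buffer holding calcium plus EGTA and DTT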
# [15] = biological target: Calmodulin-1 (Homo sapiens) (UniProt P0DP23); assay: small molecules binding Ca-loaded calmodulin-1 – biochemical, small-molecule microarray, Cy5-labelled CALM1, plus calcium, artefact control for SMM control-protein annotation, profiling panel (AID 1112); settings: Cy5-CALM1 binding fluorescence, higher = more signal;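 note: score merges spot fluorescence with signal to noise from triplicate slides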
# [16] = probe aWnt5a binding to arrayed compounds – biochemical, biotinylated probe, 635/667 nm fluorescence, primary screen (AID 1113); settings: small-molecule microarray, higher = more signal;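 note: score merges 667 nm fluorescence intensity with signal-to-noise per printed feature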
# [17] = probe aShh binding to arrayed compounds – biochemical, biotinylated probe, 635/667 nm fluorescence, primary screen (AID 1114); settings: small-molecule microarray, higher = more signal;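 note: probe is biotin-labelled aShh protein from a stem cell growth factor screen; measures binding of labelled protein to compounds printed on the slide; score merges feature fluorescence at 667 nm with signal-to-noise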
# [18] = probe aNog binding to arrayed compounds – biochemical, biotinylated probe, 635/667 nm fluorescence, primary screen (AID 1115); settings: small-molecule microarray, higher = more signal;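 note: probe is biotinylated aNog protein used at 0.15 µg/mL for 1 h at 4 C; z-score combines 667 nm fluorescence of each spot with its signal to noise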
# [19] = biological target: Torsin-1A-interacting protein 1 (Homo sapiens) (UniProt Q5JTV8); assay: compound microarray binding of lysate hLAP1 – cell lysate, small-molecule microarray, COS7 lysate, 635/667 nm fluorescence, primary screen (AID 1116); settings: 635 nm fluorescence, higher = more signal
# Torsin-1A-interacting protein 1 (Homo sapiens), sequence (Q5JTV8 whole entry, looked up): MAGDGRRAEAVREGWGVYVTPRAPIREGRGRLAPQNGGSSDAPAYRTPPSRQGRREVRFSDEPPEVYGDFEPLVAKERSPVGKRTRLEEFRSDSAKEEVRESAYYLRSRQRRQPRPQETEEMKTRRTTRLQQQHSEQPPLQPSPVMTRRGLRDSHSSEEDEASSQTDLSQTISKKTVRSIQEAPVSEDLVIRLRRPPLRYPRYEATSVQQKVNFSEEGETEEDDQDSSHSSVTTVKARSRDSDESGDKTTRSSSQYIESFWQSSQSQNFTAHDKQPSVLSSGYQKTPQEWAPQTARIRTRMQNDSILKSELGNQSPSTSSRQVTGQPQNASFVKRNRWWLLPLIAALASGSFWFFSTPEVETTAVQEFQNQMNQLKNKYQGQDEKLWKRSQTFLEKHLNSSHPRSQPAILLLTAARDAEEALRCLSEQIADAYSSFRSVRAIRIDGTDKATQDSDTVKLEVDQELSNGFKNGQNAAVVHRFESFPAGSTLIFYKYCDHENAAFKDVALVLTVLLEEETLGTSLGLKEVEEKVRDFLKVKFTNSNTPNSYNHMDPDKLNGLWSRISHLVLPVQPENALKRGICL
# [20] = biological target: Alpha-bungarotoxin (Bungarus multicinctus) (UniProt P60615); assay: compounds binding labelled alpha-BTX control protein – biochemical, small-molecule microarray, Alexa647 label, 635/667 nm fluorescence, artefact control for SMM control protein annotation, profiling panel (AID 1117); settings: alpha-BTX-A647 binding fluorescence, higher = more signal
# Alpha-bungarotoxin (Bungarus multicinctus), sequence (P60615 whole entry, looked up): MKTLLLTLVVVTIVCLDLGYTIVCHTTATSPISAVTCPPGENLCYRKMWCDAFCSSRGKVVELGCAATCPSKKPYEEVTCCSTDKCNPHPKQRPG
Compound,composite z-score [1],composite z-score [2],composite z-score [3],z-score [4],composite z-score [5],composite z-score [6],composite z-score [7],composite z-score [8],composite z-score [9],composite z-score [10],composite z-score [11],z-score [12],composite z-score [13],composite z-score [14],composite z-score [15],composite z-score [16],composite z-score [17],composite z-score [18],composite z-score [19],composite z-score [20]
CS(=O)(=O)CCOC(=O)C1=CC(CCCO)=CC(c2cccs2)N(Cc2cc3c(cc2Br)OCO3)C=C1C(=O)OCCS(C)(=O)=O (stereo not given),0.727,-0.0606,0.15,0.576 (inactive),1.04,1.25,0.259,1.22,0.238,1.2,1.27,-1.22,0.858,1.29,0.671,0.0968,0.0639,-0.261,0.955,1.8
O=C1O[C@@H](c2ccccc2)[C@@H](c2ccccc2)N2[C@@H](c3ccc(O)cc3)[C@]3(C(=O)Nc4ccc(C#CC5=CCCCC5)cc43)[C@@H](C(=O)O)[C@H]12,1.14,0.799,0.999,-1.05 (inactive),0.277,0.653,0.035,0.545,0.0526,1.19,0.2,0.0664,0.0765,2.02,0.999,-0.0077,0.123,0.413,1.55,1.17
CC(C)C(=C=CC[C@H](O)c1cccc(OCCO)c1)C[C@H](O)COCc1ccccc1,0.845,-0.27,-0.154,0.102 (inactive),0.876,-0.376,-0.379,-0.0234,0.116,0.405,0.0677,-0.285,-0.0641,-0.53,-0.981,-0.096,0.0062,0.0308,1.14,0.0589
CCOC(=O)C1=CCC(c2ccc([N+](=O)[O-])cc2)N(S(=O)(=O)c2ccc(C)cc2)C1 (stereo not given),0.376,0.616,0.983,-0.22 (inactive),-0.0502,0.0526,-0.356,0.171,-0.421,1.32,1.08,-2.35,-0.087,0.279,0.548,-0.0644,0.138,0.61,0.304,0.159
NCCCCCCNC(=O)[C@H]1C[C@H]2C(=O)NCC(=O)N2[C@H]1c1cccc(OCCO)c1,1.56,0.0447,0.161,-0.283 (inactive),0.641,1.1,0.544,0.563,0.978,-0.0745,0.298,-0.128,0.816,-0.0421,-0.369,-0.0643,0.199,0.0234,0.963,1.37
O=C1C2C=CC(C(O)c3ccc(F)cc3)N(Nc3ccccc3)C2C(=O)N1c1ccccc1 (stereo not given),1.44,1.05,0.794,0.444 (inactive),-0.0653,-0.0052,-0.296,-0.216,-0.954,1.46,1.42,-0.379,-0.238,0.691,0.619,0.0597,-0.289,0.195,0.691,1.97
O=C1OCCC=C[C@H]2OC34C=CCN(Cc5ccccc5)C(=O)[C@H]3N(CCCO)C(=O)[C@@H]4C12 (stereo not given in full),0.53,-0.33,-0.182,-1.74 (inactive),-0.745,-1.44,-0.873,-0.512,-0.179,0.399,-0.786,-0.0946,-0.424,-0.438,0.0072,-0.164,-0.206,-0.0602,0.0647,-0.473
[N-]=[N+]=NCc1ccccc1C[C@]1(C(=O)O)N=C(c2ccc(OCCCO)cc2)O[C@H]1c1ccccc1,1.44,0.181,1.06,0.624 (inactive),-0.2,0.102,-1,-0.627,-0.94,0.884,0.903,-0.748,-1.18,1.17,0.671,-0.096,-0.0626,1.29,3.14,0.966
CCCCCN1CC=CC23O[C@@H]4/C=C\CCCOC(=O)C4[C@H]2C(=O)N(CCCCCCO)[C@@H]3C1=O (stereo not given in full),1.43,-0.231,0.139,-3.07 (inactive),-0.894,0.233,-0.0633,-0.0242,-1.22,1.26,-0.0348,-0.857,-0.545,-0.758,-0.0227,-0.154,-0.0035,-0.237,1.09,-0.752
CC(C)CNC(=O)[C@@]1(c2ccc([N+](=O)[O-])cc2)CC(=O)N(CC23CC4CC(CC(C4)C2)C3)[C@@H]1c1ccc(CO)cc1,0.947,0.0324,0.555,-2.11 (inactive),1.24,0.715,0.283,0.58,0.127,0.328,1.07,-2.62,-0.15,-0.367,0.113,0.0215,-0.0709,1.23,1.96,0.438
COc1ccc([Si](C)(C)[C@H]2[C@H](CC(=O)N(CCO)Cc3ccccc3)O[C@@]3(C(=O)N(Cc4cccc(N5CCC5=O)c4)c4ccccc43)[C@@H]2C)cc1,1.32,0.122,0.0014,-2.18 (inactive),0.697,0.599,0.4,0.893,0.696,0.928,0.784,-3.85,0.829,0.64,-0.173,-0.1,-0.0793,-0.0311,0.059,1.03
CCOC(=O)C1=CCC(C(C)(C)C)N(S(=O)(=O)c2ccc(C)cc2)C1 (stereo not given),0.939,0.368,0.108,-0.0514 (inactive),1.48,0.347,1.15,1.43,1.44,0.136,1.46,-2.59,1.37,0.898,0.197,0.0561,-0.532,0.562,0.944,1.5
Cc1ccc(S[C@]2(C(=O)NCc3ccccc3)CC(=O)N(Cc3ccccc3Cl)[C@@H]2c2ccc(CO)cc2I)cc1,0.49,0.302,1.13,-1.6 (inactive),-0.761,-0.528,-1.17,-0.689,-1.22,0.962,-0.173,-1.74,-2.11,-0.162,0.137,-0.124,-0.426,-0.581,0.0931,1.7
CC(C)Cc1ccc(CN2CC[C@@H](NS(=O)(=O)c3ccccc3)C2)cc1,-0.265,-0.367,-0.747,3.53 (inactive),-0.0725,-0.375,-0.608,0.0789,0.292,0.298,0.429,-4.17,0.0423,-0.856,-0.859,-0.176,-0.455,-0.438,-0.633,-0.577
O=C1O[C@H](c2ccccc2)[C@H](c2ccccc2)N2[C@H]1[C@@H](C(=O)Nc1nc3ccccc3s1)[C@]1(C(=O)Nc3ccccc31)[C@H]2c1ccc(O)cc1,1.57,-0.0334,0.126,-0.449 (inactive),0.939,1.08,0.598,1.31,1.11,0.435,1.35,-1.35,0.684,0.281,-0.322,-0.0903,-0.138,-0.0272,0.536,1.27
CC(C)(C)OC(=O)CC[C@]1(C(=O)N2CCCCC2)N=C(c2ccc(OCCCO)cc2)O[C@H]1c1ccccc1N=[N+]=[N-],0.668,0.639,0.869,-1.37 (inactive),0.968,0.736,0.6,0.81,-0.135,1.34,1.43,0.6,0.376,2.25,1.38,0.152,-0.385,0.207,1.47,0.823
COc1cc2c(cc1OC)CN(C(=O)[C@@H]1[C@H]3C(=O)O[C@H](c4ccccc4)[C@H](c4ccccc4)N3[C@H](c3ccccc3OCCO)[C@@]13C(=O)Nc1ccc(C#CCNC(N)=O)cc13)CC2,1.58,0.0627,0.281,0.095 (inactive),0.518,1.08,0.245,0.445,0.208,0.922,0.644,-1.01,0.17,1.36,0.478,0.0744,0.155,1.12,1.29,1.9
CN(C)C(=O)[C@@]1(CCC(=O)OC(C)(C)C)N=C(c2ccc(OCCCO)cc2)O[C@H]1c1ccccc1,1.75,0.559,0.401,-0.919 (inactive),0.0744,0.556,-0.58,-0.725,-0.887,0.366,1.49,-1.01,-0.964,1.03,1,0.0733,0.357,0.546,1.41,0.575
